Measurements from PubChem BioAssay AID624330 (Southern Research Specialized Biocontainment Screening …, 2012).
In all, about 340,000 compounds went through this assay and about 2,100 (0.62%) were called active.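 The calls were made as follows: active = first-screen hits whose inhibition reached a set limit at any dose in the follow-up dose series; inconclusive = inhibition above the set first-screen limit but never retested; inactive = the rest.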 The list is a sample of the results. Potency and affinity values are given separately. Square brackets hold non-standard residues; d marks the D form. Peptide text beside a SMILES is read from it. * marks the point of attachment. ξ: configuration not given here. Cbz = O=C(OCc1ccccc1)*; ξP = O=C(O)C1CCCN1

molecular target: Rac GTPase-activating protein 1 (Homo sapiens) (UniProt Q9H0H5); test: blockers of MgcRacGAP-driven Rac1 GTP hydrolysis – biochemical, ADP Hunter fluorescence, primary and confirmatory, confirmation (AID 624330); conditions: MgcRacGAP-stimulated Rac1 GTP hydrolysis, at 30 µM, active compounds read high, GST-tagged Rac1 F28L mutant substrate;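 also: fluorescence reports GDP produced by GAP-driven GTP hydrolysis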
Sequence (Q9H0H5 whole entry, looked up): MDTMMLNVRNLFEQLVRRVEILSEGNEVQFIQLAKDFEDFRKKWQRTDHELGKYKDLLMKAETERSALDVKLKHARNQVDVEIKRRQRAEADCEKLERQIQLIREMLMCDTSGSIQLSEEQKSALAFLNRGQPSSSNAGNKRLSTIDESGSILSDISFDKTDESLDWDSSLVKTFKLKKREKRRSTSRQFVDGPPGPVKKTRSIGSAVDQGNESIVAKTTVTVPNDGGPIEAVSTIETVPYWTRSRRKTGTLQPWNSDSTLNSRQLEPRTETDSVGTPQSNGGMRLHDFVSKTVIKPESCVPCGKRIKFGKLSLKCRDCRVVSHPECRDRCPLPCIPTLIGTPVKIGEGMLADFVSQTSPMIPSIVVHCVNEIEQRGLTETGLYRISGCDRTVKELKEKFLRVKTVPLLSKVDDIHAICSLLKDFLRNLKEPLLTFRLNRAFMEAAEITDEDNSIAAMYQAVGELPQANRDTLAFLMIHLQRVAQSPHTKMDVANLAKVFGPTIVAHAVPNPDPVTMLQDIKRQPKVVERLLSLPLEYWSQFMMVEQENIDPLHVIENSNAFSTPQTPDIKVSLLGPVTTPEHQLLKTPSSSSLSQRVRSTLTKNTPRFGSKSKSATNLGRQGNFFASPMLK

inhibition, inactive:
CC(CC(=O)Nc1ccc(S(=O)(=O)N2CCOCC2)cc1)c1ccccc1 (stereo not drawn) 3.54%
Cc1cc(Cl)ccc1NC(=S)N1CCN(C(=O)c2ccco2)CC1 5.96%
Cc1ccc(S(=O)(=O)NN=Cc2c(O)ccc3ccccc23)cc1 11.4%
O=C(NCCc1ccccc1)C1CCC(CNS(=O)(=O)c2ccc(F)cc2)CC1 (stereo not drawn) 6.44%
O=C(CSc1nnc(CNC(=O)c2ccco2)o1)Nc1ccc(F)cc1 -2.84%
Cc1ccc(N/C(CSC(N)=O)=N/S(=O)(=O)c2ccccc2)cc1 4.14%
Cc1cc(C=O)c(C)n1-c1cc(C(F)(F)F)ccc1N1CCOCC1 5.1%
CCn1nc(CC(C)C)cc1C(=O)N1CCCC(Nc2ccc(F)cc2)C1 (stereo not drawn) 1.25%
CCn1nc(C)cc1C(=O)N1CCCC(Nc2ccc(C(C)C)cc2)C1 (stereo not drawn) 9.28%
CCN(CC)c1ccc(S(=O)(=O)N2CCOCC2)cc1NC(=O)C1CC1 6.61%
Cc1ncc(S(=O)(=O)C(C)(C)C)c(N)n1 4.93%
O=C(COC(=O)/C=C/c1cccs1)NC(=O)Cc1ccccc1 9.86%
Nc1ccccc1SCc1ccccc1 3.68%
Nc1ccccc1SC/C=C/CSc1ccccc1N 17.8%
CC1(C)CC(=O)C2=C(C1)NC(=O)NC2c1ccc(Cl)cc1 (stereo not drawn) 9.51%
COc1ccc(NC(=O)C2CC(c3ccc(Cl)cc3)=NO2)cc1OC (stereo not drawn) -3.14%
COC(=O)C1CCN(C(=O)Cn2nnc(-c3ccccc3)n2)CC1 5.24%
CN(C)c1ccc(/C=C2\CCC/C(=C\c3ccccc3)C2=O)cc1 10.2%
CC(C)/C=C1\CC/C(=C\c2ccc(N(C)C)cc2)C1=O 6.52%
Cc1ccc(S(=O)(=O)N2CCCCC2)cc1NC(=O)CSc1nnc(C2CC2)n1N 4.18%
Cc1cc(C(=O)NCC(=O)OCC(=O)NCCc2ccccc2)ccc1[N+](=O)[O-] -1.11%
COc1ccc(F)cc1C(=O)C1CCCN(Cc2ccc3c(c2)OCCO3)C1 (stereo not drawn) 4.09%
CC(C)NC(=O)C1CCN(Cc2cccc(OCc3ccccc3)c2)CC1 6.52%
COc1ccc(-c2onc(C)c2-c2cnn(-c3ccccc3)c2)c(O)c1C 5.03%
COc1ccc(-c2n[nH]c(C)c2-c2cnn(-c3ccccc3)c2)c(O)c1C 6.48%
CC(C)(C)NC(=O)COc1coc(CN2CCN(Cc3ccccc3)CC2)cc1=O -6.74%
Cc1ccc(OCC(=O)Nc2ccc(N3CCCC3)cc2)cc1C 7%
Cc1ccc(S(=O)(=O)N2CCOCC2)cc1NC(=O)CN1CCN(C)CC1 4%
Cc1ccc(F)cc1NC(=O)CN1CCN(Cc2ccccc2)CC1 -0.43%
CCN(CC)c1ccc(S(=O)(=O)N2CCOCC2)cc1NC(=O)CN1CCc2ccccc2C1 6.44%
Cc1ccc(S(=O)(=O)N(C)C)cc1NC(=O)CN1CCCC1 3.96%
Cc1ccc(S(=O)(=O)N(C)C)cc1NC(=O)CN1CCN(Cc2ccccc2)CC1 1.33%
CCN(CC)c1ccc(S(=O)(=O)N2CCOCC2)cc1NC(=O)CSc1ccccc1 1.35%
Cc1ccc(OCCNC(=O)c2ccc(C)cc2)cc1 -0.09%
CCN1C(=O)C(NC(C)=O)c2cc(Br)ccc21 (stereo not drawn) 1.35%
CCOc1ccc(NC(=O)CN(C)C(=O)Cc2n[nH]c(=O)c3ccccc23)cc1OCC 3.38%
COc1ccccc1CN(C)C(=O)c1cccc(S(=O)(=O)N2CCCC2)c1 5.67%
Cc1cc(C)c(Nc2n[nH]c(=S)s2)cc1C 29.6%
Cc1cccc(C)c1Nc1n[nH]c(=S)s1 13.1%
COc1ccccc1N1C(=O)S/C(=C\c2cc(C)n(C)c2C)C1=O -0.75%
N#Cc1ccc[n+](CC(=O)c2ccc(NC(=O)c3ccccc3)cc2)c1 3.28%
c1cc2c3c(cccc3c1)NC1(CCCC1)N2 -1.27%
c1cc2c3c(cccc3c1)NC1(CCC3(CC1)Nc1cccc4cccc(c14)N3)N2 29.5%
COc1cc(OC)cc(N(C(=O)c2ccco2)C(C(=O)NC2CCCC2)c2ccc(N3CCOCC3)cc2)c1 (stereo not drawn) 3.31%
O=C(NC1CCCC1)C(c1ccncc1)N(C(=O)Cc1cccs1)c1ccc(F)cc1 (stereo not drawn) -2.61%
ON=C1c2ccccc2-c2ccc(Br)cc21 0.43%
ON=C1c2ccccc2-c2ccc(F)cc21 -0.77%
Nc1ccc2c(c1)C(=NO)c1ccccc1-2 14.6%
ON=C1c2ccccc2-c2ccccc21 4.05%
COCCCNc1nc2nonc2nc1NCCSC -2.05%
Cc1cc(SCc2ccc(Cl)c(Cl)c2)nc(=O)[nH]1 13.6%
CC(C)(C)C(=O)Nc1ccc(C(=O)N/N=C/C2CC3C=CC2C3)cc1 (stereo not drawn) 8.37%
COC(=O)CNC(=O)C1CCCN1C(=O)CNC(=O)OCc1ccccc1 (stereo not drawn) (Cbz-Gly-[ξP]-Gly-OMe) 7.71%
CC(C)C(C)NC(=O)CN1C(=O)NC2(CCc3ccccc3C2)C1=O (stereo not drawn) 2.87%
CCC(=O)c1ccc(OCc2ccc(C(=O)c3ccccc3)cc2)cc1 6.28%
COc1cccc(NC(=O)c2sc3nc4n(c(=O)c3c2C)CCC4)c1 -4.45%
O=C(CCC1CCCC1)Nc1cccn(Cc2ccccc2Br)c1=O 2.13%
CCOC(=O)c1cc(C)n(Cc2ccccc2)c1C -2.73%
CCOC(=O)c1sc(=S)n(Cc2ccccc2)c1C 8.11%
Cc1noc(C)c1COc1ccccc1C(=O)NNC(=O)c1ccccc1 11.8%
N#C/C(=N\Nc1cccc(F)c1)C(=N)N1CCCCCC1 15.4%
Cc1ccc(/C=N/N2C(=O)c3ccccc3NC2c2ccc(C)cc2)cc1 (stereo not drawn) 7.64%
O=C1c2ccccc2NC(c2ccccc2)N1/N=C/c1ccccc1 (stereo not drawn) 12.7%
